Several values for one entry are separate records, joined by “and”; a condition that tells them apart may be missing. Equal entries are not always repeated. About 79,000 compounds went through this panel and 15% of them were active in at least one assay; those are over-represented in the sample as a whole. Activity calls are given as the source filed them. No stated cut-off is given here; in the data, active means growth inhibition above about 70%; inactive means the rest.
Columns and labels:
[1] = NCI Yeast Anticancer Drug Screen. Data for the rad50 strain (AID 155);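 further: 0% = growth of vehicle-only cultures of the same strain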; conditions: S. cerevisiae rad50 strain growth inhibition, hits give high values; at 50.0 µM unless noted
Method in brief: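 Compounds were tested on a yeast strain with an engineered DNA damage repair alteration; the reported value is growth inhibition normalised to vehicle treatment.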

[2] = NCI Yeast Anticancer Drug Screen. Data for the mec2-1 strain (AID 157); conditions: S. cerevisiae mec2-1 strain, hits give high values; at 50.0 µM unless noted
Method in brief: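 mec2-1 yeast strain, carrying an alteration in DNA damage repair or cell cycle control, was exposed to compounds; growth inhibition was measured relative to vehicle-treated controls.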

[3] = NCI Yeast Anticancer Drug Screen. Data for the sgs1 mgt1 strain (AID 161);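 further: 0% = growth of cultures given vehicle only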; conditions: S. cerevisiae sgs1 mgt1 strain, hits give high values; at 50.0 µM unless noted
Method in brief: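 Yeast cells carrying a defined DNA-repair defect were exposed to test compounds. Growth inhibition was measured relative to vehicle-treated controls.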

[4] = NCI Yeast Anticancer Drug Screen. Data for the cln2 rad14 strain (AID 165);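 further: 0% = growth equal to vehicle treated cultures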; conditions: S. cerevisiae cln2 rad14 strain, hits give high values; at 50.0 µM unless noted
Method in brief: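 Yeast carrying cln2 and rad14 alterations (cell cycle control and DNA damage repair) were exposed to compounds. Growth inhibition was measured against vehicle-treated controls.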

[5] = NCI Yeast Anticancer Drug Screen. Data for the bub3 strain (AID 167); conditions: S. cerevisiae bub3 mutant strain, hits give high values; at 50.0 µM unless noted
Method in brief: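 Growth of a checkpoint-deficient yeast mutant is measured after compound exposure. Values represent inhibition relative to vehicle.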

[6] = NCI Yeast Anticancer Drug Screen. Data for the mlh1 rad18 strain (AID 175); conditions: S. cerevisiae mlh1 rad18 strain growth inhibition, hits give high values; at 50.0 µM unless noted
Method in brief: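 Growth inhibition of the yeast strain was measured after compound exposure and expressed relative to vehicle-treated controls. The strain carries defined defects in DNA damage repair.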

Measured: growth inhibition

Cc1ccc(S(=O)(=O)OCCN(CCOS(=O)(=O)c2ccc(C)cc2)c2cccc([N+](=O)[O-])c2)cc1
inactive: [1] 22.9% | [2] 8.85% | [3] 7.85% | [4] 22.4% | [5] -0.3% | [6] 21.4%

CC(=O)CC(=O)Nc1ccc(-c2ccc(NC(=O)CC(C)=O)c(Cl)c2)cc1Cl
inactive: [1] -22.2% | [2] -27.7% | [3] -10.2% | [4] 1.9% | [5] -16.6% | [6] -6.35%

CS1(C)=Nc2c([N+](=O)[O-])cc([N+](=O)[O-])cc2S(=O)(=O)N=1
inactive: [1] -9.9% | [2] -12.1% | [3] -1.3% | [4] -15.9% | [5] -5% | [6] 6.55%

Cc1c2cc[n+](C)cc2c(C)c2c1oc1ccccc12
inactive: [2] 62.1% | [4] 55.9% | [6] -38%
active: [1] 82.5% | [3] 78.8% | [5] 75.1%

OC(c1ccc(OCc2ccccc2)cc1)c1ccccn1 (stereo unspecified)
inactive: [1] -1.15% | [2] -0.65% | [3] -4.45% | [4] -16.4% | [5] -5.7% | [6] -0.3%

Cc1nnc(N/N=C(/C(=O)C(C#N)c2ccc(Cl)cc2)C(C#N)c2ccc(Cl)cc2)n1N (stereo unspecified)
inactive: [1] -9.3% | [2] 19.6% | [3] 3.85% | [4] 16.6% | [5] 12% | [6] 7.4%

O=C(O)C(c1ccccc1)N1C(=O)C(Cl)=C(Cl)C1=O (stereo unspecified)
inactive: [1] -0.1% | [2] -6.35% | [3] 1.4% | [4] -10.8% | [5] 1.15% | [6] 10.8%

CC(NCCN1CCOCC1)c1ccc2ccccc2c1 (stereo unspecified)
inactive: [1] 40.7% | [2] 15.4% | [3] 41.5% | [4] 23.9% | [5] 32.8% | [6] 42.6%

CN1OC(=O)OC(C)(c2ccccc2)C1=O (stereo unspecified)
inactive: [1] 2.9% | [2] -12.3% | [3] -2.3% | [4] 0.25% | [5] 0.6% | [6] -0.05%

CCCOC(=O)c1ccc(O)cc1.[Cu+2]
inactive: [1] 5% | [2] -13.3% | [3] -14% | [4] -34.4% | [5] -3.05% | [6] 12.7%

O=S(=O)(O)c1ccc2c(ccc3ccccc32)c1
inactive: [1] -18.4% and -3.8% | [2] -0.25% and -18.4% | [3] -2.9% and -14.2% | [4] -0.9% and 21.6% | [5] 1.35% and 28.1% | [6] 5.7% and -23.1%

C#CCN(N=O)C(=O)NCCCCC(NC(=O)OCc1ccccc1)C(=O)OCc1ccccc1 (stereo unspecified)
inactive: [1] -6.65% | [2] -8.15% | [3] -26.6% | [4] -4.5% | [5] 10.3% | [6] -24.9%

N=c1oc(-c2ccccc2)cc2ccccc12
inactive: [1] 29.8% | [2] -9.4% | [3] -12.3% | [4] -45.8% | [5] 15.6% | [6] 11.7%

CC1(C)CC([NH-])(C(=O)O)CC(C)(C)N1O.CC1(C)CC([NH-])(C(=O)O)CC(C)(C)N1O.[Zn+2]
inactive: [1] -1.45% | [2] -17.1% | [3] -2.25% | [4] -41.9% | [5] 1.5% | [6] -7.4%

COc1ccccc1OC(=O)Nc1ccc(S(=O)(=O)NC2CCCCC2)cc1
inactive: [1] 12.1% | [2] -10.8% | [3] 0% | [4] 2.25% | [5] -5.95% | [6] -2.2%

COc1ccc(-c2sc(/N=C/c3ccc(N(C)CCC#N)cc3)c(C#N)c2C)cc1OC
inactive: [1] 4% | [2] -1.05% | [3] 28.1% | [4] 16.4% | [5] 18.3% | [6] 15.3%

CCOc1cccc(OCC)c1
inactive: [1] 23.1% | [2] 27.1% | [3] -7.4% | [4] -2.05% | [5] 1.4% | [6] 13.9%

O=C1CC(Br)C(c2ccccc2)(c2ccccc2)O1 (stereo unspecified)
inactive: [1] 32.2% | [2] 9.4% | [3] 33.6% | [4] 46.3% | [5] 14.2% | [6] 32%

O=c1c2c3c(sc2nc2n1N=C(c1ccc(Cl)cc1)CS2)CCCC3
inactive: [1] -23.6% | [2] 6.05% | [3] -37.9% | [4] 1.8% | [5] -12.1% | [6] -16.6%

O=CNNc1nn2cnnc2c2ccccc12
inactive: [1] -1% | [2] 9.95% | [3] -6.55% | [4] 11.9% | [5] -16.6% | [6] 9.6%

CC1(C)OC2COC(OCc3ccccc3)C(OCc3ccccc3)C2O1 (stereo unspecified)
inactive: [1] 17.4% | [2] 8.1% | [3] 26.8% | [4] 7.35% | [5] -8.7% | [6] 19%

CC(C)=C1C2C(C13C(=O)OC(C)(C)OC3=O)C2(C)C (stereo unspecified)
inactive: [1] -10.5% | [2] -16.9% | [3] -11.6% | [4] 7.9% | [5] -21.6% | [6] -9.2%

O/N=C1\c2ccccc2-c2cccc(Br)c21
inactive: [1] 0.25% | [2] 2.9% | [3] 4.55% | [4] -40.6% | [5] -9.6% | [6] 5.45%

CC(NC(=O)CNC(=O)OCc1ccccc1)C(=O)O (stereo unspecified)
inactive: [1] 3.55% | [2] 9.35% | [3] 11.6% | [4] -0.35% | [5] 8.1% | [6] -10.1%

O=C1OCC(c2ccccc2)=C1c1ccccc1
inactive: [1] 22.3% | [2] -3% | [3] 20.3% | [4] -16% | [5] 6.35% | [6] 16.6%

CCCCCCN1COCC(COc2ccc(Cl)cc2)OC1 (stereo unspecified)
inactive: [1] 23.8% | [2] 18.8% | [3] 36.9% | [4] 22.1% | [5] 10.7% | [6] 50.1%

COc1cc2cnc3c4cc(OC(C)C)c(OC)cc4ccc3c2cc1OC
inactive: [1] -10% | [2] -15.3% | [3] -20.1% | [4] 5.75% | [5] -5.3% | [6] -29.4%

O=S(=O)(O)c1cc(S(=O)(=O)O)c2cc(O)ccc2c1
inactive: [1] 0.6% | [2] 3.35% | [3] 13.4% | [4] -18.6% | [5] 5.35% | [6] 28.4%

O=C1CCCCCCCCCCCCCCCCC1
inactive: [1] -13.3% | [2] -5.85% | [3] -11.3% | [4] -7.25% | [5] -2.15% | [6] -13.9%

Cc1nc(SCC(=O)Nc2ccccc2)c2sc(=S)n(-c3ccccc3)c2n1
inactive: [1] -45.9% | [2] -10.2% | [3] -0.05% | [4] -5.35% | [5] -19.9% | [6] -18.4%

CCOC(=O)c1c(C(=O)OCC)c2cccn2c2c1cnn2-c1ccccc1
inactive: [1] -0.85% | [2] 1.65% | [3] 5.1% | [4] 5.55% | [5] -20.8% | [6] -2.55%

CC(=O)Cc1ncn(-c2cc(C)on2)n1
inactive: [1] -9.4% | [2] -20.4% | [3] -18.1% | [4] 11.6% | [5] -1.45% | [6] -13.7%

CCCCCCCCCCCC(=O)OC(COCCC(C)C)COCCC(C)C
inactive: [1] -2.9% | [2] -5.05% | [3] -3.15% | [4] -12.1% | [5] -11.9% | [6] 12.1%

C[N+]1(CCN[N+]2(C)CCCCC2)CCc2ccccc2C1 (stereo unspecified)
inactive: [1] -5.55% | [2] -14.7% | [3] -44.5% | [4] -20.3% | [5] -39.3% | [6] -3.25%

CC(=O)CC(=O)N1CCc2ccccc21
inactive: [1] 3.8% | [2] -14.9% | [3] 3.8% | [4] 2.55% | [5] -19.6% | [6] 1.1%

COc1ccc(O)c2c1C(=O)CCCC2=O
inactive: [1] 3.65% | [2] -0.75% | [3] 6.35% | [4] -4.6% | [5] 4.05% | [6] 0.7%

— PubChem BioAssay (NCI)
